Holding throughout (set-up): species or system human, MV4-11 + K-562 + COLO205 + SK-N-BE2 + OVCAR-8
Experiment [1] concerns TNIK. The conditions noted are these: read-out: apparent Kd, compound concentrations: 100 nM and 1000 nM (sheet 'Samples'), n = 1.
Experiment [2] relates to ADRBK1. To be noted: read-out: apparent Kd, n = 1.
Experiment [3] deals with STK3. The conditions noted are these: read-out: apparent Kd; compound concentrations:100 nM and 1000 nM (sheet 'Samples'); n = 1.
In experiment [4] the test system is PYGL. The conditions noted are these: read-out: apparent Kd, compound concentrations: 100 nM and 1000 nM (sheet 'Samples'), n = 1.
Experiment [5] relates to TESK1. The conditions noted are these: read-out: apparent Kd, compound concentrations: 100 nM and 1000 nM (sheet 'Samples'), n = 1.
Experiment [6] concerns IRAK3. The conditions noted are these: read-out: apparent Kd, compound concentrations: 100 nM and 1000 nM (sheet 'Samples'), n = 1.
The test system of experiment [7] is CDK2. To be noted: read-out: apparent Kd, compound concentrations: 100 nM and 1000 nM (sheet 'Samples'), n = 1.
Experiment [8] has as its system CDK5. The conditions noted are these: read-out: apparent Kd, compound concentrations: 100 nM and 1000 nM (sheet 'Samples'), n = 1.
In experiment [9] the test system is LIMK2. To be noted: read-out: apparent Kd, compound concentrations: 100 nM and 1000 nM (sheet 'Samples'), n = 1.
The subject of experiment [10] is TEC. To be noted: read-out: apparent Kd, n = 1.
Experiment [11] deals with MTOR. To be noted: read-out: apparent Kd, n = 1.
The subject of experiment [12] is PRKAG1. The conditions noted are these: read-out: apparent Kd, n = 1.
Experiment [13] concerns PTK2B. The conditions noted are these: read-out: apparent Kd, n = 1.
In experiment [14] the test system is PTK2. To be noted: read-out: apparent Kd, n = 1.
Experiment [15] relates to STK16. The conditions noted are these: read-out: apparent Kd, compound concentrations: 100 nM and 1000 nM (sheet 'Samples'), n = 1.
In experiment [16] the test system is PIK3CG. The conditions noted are these: read-out: apparent Kd, compound concentrations: 100 nM and 1000 nM (sheet 'Samples'), n = 1.
Experiment [17] concerns PIK3CA. The conditions noted are these: read-out: apparent Kd, compound concentrations: 100 nM and 1000 nM (sheet 'Samples'), n = 1.
Experiment [18] has as its system MAPK8. To be noted: read-out: apparent Kd; compound concentrations:100 nM and 1000 nM (sheet 'Samples'); n = 1.
Experiment [19] has as its system ADCK1. The conditions noted are these: read-out: apparent Kd; compound concentrations: 100 nM and 1000 nM (sheet 'Samples'), CATDS: 3.1344375728913298E-2; n = 1.
Experiment [20] relates to CDK1. To be noted: read-out: apparent Kd; compound concentrations: 100 nM and 1000 nM (sheet 'Samples'), CATDS: 1.7444638533949799E-2; n = 1.
The mark [21] stands for this setting: compound concentrations:100 nM and 1000 nM (sheet 'Samples').

Where two headings read alike, the source gives them in different places.

Turning to `Cl.Oc1cccc(Nc2ccnc3cc(-c4ccncc4)ccc23)c1` [GW494601A], in experiment [1] (CATDS: 2.0441514499226199E-2), the potency estimated from few doses is 1280 nM. With `CS(=O)(=O)Cc1ccc(Nc2nccc(-c3c(-c4cccc(NC(=O)C5CCCCC5)c4)nn4ncccc34)n2)cc1` [GSK350559A], the potency estimated from few doses is 1690 nM in [2] (setting [21]) and 1920 nM in experiment [3]. As to `COc1ccc(Nc2nccc(N3CCC(NC(=O)Nc4ccc5c(c4)OCO5)C3)n2)cc1` (stereo not shown) [GSK1379745A], the potency estimated from few doses in experiment [4] (CATDS: 3.8130802338003297E-2) is 1670 nM; in experiment [5] (CATDS: 7.4775560770701202E-2) it was 510 nM. Regarding `COc1cc(Nc2nccc(N3CCC(NC(=O)c4cccc(C#N)c4)C3)n2)cc(OC)c1OC` (stereo not shown) [GSK1379751A], in experiment [6] (CATDS: 0.26615341135904602), the potency estimated from few doses is 510 nM.

As to `CC(C)c1nc(-c2cccc(NS(=O)(=O)c3ccccc3)c2)c(-c2ccnc(Nc3ccc4c(c3)CN(C)CC4)n2)s1` [GSK1649598A], the potency estimated from few doses in [7] (CATDS: 1.6681675288379799E-2) was 614 nM; in [8] (CATDS: 2.0487115884267999E-2) it was 353 nM; in [9] (CATDS: 3.5211660098846E-2), 116 nM; in experiment [5] (CATDS: 9.9245429656874704E-2) it was 24.2 nM; in experiment [1] (CATDS: 1.2157872123198099E-2), 2170 nM. `Cc1ccc(O)cc1Nc1ccnc2cc(-c3ccc(CN4CCCCC4)o3)ccc12` [GW557777X]: in experiment [10] (compound concentrations: 100 nM and 1000 nM (sheet 'Samples'), CATDS: 1.34758228974899E-2), the potency estimated from few doses was 1040 nM. For `COc1cc(Nc2ccnc3cc(-c4ccncc4)ccc23)cc(OC)c1OC.Cl` [GW494610A], the potency estimated from few doses in [5] (CATDS: 2.92896642952412E-2) was 549 nM; in [1] (CATDS: 2.73925679017063E-2), 689 nM. `NC(=O)c1cccc(Nc2nccc(Nc3cccc4[nH]ncc34)n2)c1` [GW782612X]: the potency estimated from few doses in experiment [6] (CATDS: 4.1377048408479999E-2) was 891 nM. Turning to `O=C1N=C(NCc2cccs2)SC1Cc1ccc2ncccc2c1` (stereo not shown) [RO4629078-000], the potency estimated from few doses in [11] (compound concentrations: 100 nM and 1000 nM (sheet 'Samples'), CATDS: 1.0012071697909601E-2) was 667 nM; in experiment [12] (compound concentrations: 100 nM and 1000 nM (sheet 'Samples'), CATDS: 1.42415287056141E-2), 314 nM; in experiment [13] (compound concentrations: 100 nM and 1000 nM (sheet 'Samples'), CATDS: 1.78994015869859E-2), 211 nM; in [14] (compound concentrations: 100 nM and 1000 nM (sheet 'Samples'), CATDS: 1.61758600761754E-2) it was 250 nM; in experiment [10] (compound concentrations: 100 nM and 1000 nM (sheet 'Samples'), CATDS: 8.6375652210939294E-3), 1000 nM. For the molecule `O=C1N=C(NCCc2ccccn2)S/C1=C\c1ccc2ncccc2c1` [RO4508346-000], the potency estimated from few doses in [15] (CATDS: 6.4775104376565806E-2) is 2150 nM. Take `NC1=NC(=O)/C(=C/c2ccc3ncccc3c2)S1` [RO4569139-000]: the potency estimated from few doses in experiment [16] (CATDS: 0.108121816897262) is 432 nM. With `COc1cc(Nc2nccc(N3CCC(NC(=O)C4COc5ccccc5O4)C3)n2)cc(OC)c1OC` (stereo not shown) [GSK1379761A], the potency estimated from few doses in experiment [6] (CATDS: 0.29618099534974801) is 900 nM. Regarding `Cl.Cl.Cl.c1ccc(Oc2ccc(Nc3ccnc4cc(-c5ccc(CN6CCNCC6)o5)ccc34)cc2)nc1.c1ccc(Oc2ccc(Nc3ccnc4cc(-c5ccc(CN6CCNCC6)o5)ccc34)cc2)nc1` [GW567142A], the potency estimated from few doses in experiment [4] (CATDS: 1.6934358184527699E-2) is 2080 nM; in [10] (compound concentrations: 100 nM and 1000 nM (sheet 'Samples'), CATDS: 1.92615538801734E-2), 1300 nM; in [1] (CATDS: 1.6971599300490501E-2) it was 2060 nM. On to `O=C1N=C(NCCc2cccc(Cl)c2)S/C1=C\c1ccc2ncccc2c1` [RO4509201-000], for which the potency estimated from few doses in experiment [17] (CATDS: 0.11246138422507899) is 274 nM; in experiment [16] (CATDS: 5.9148900132827802E-2), 1370 nM. For the molecule `O=C1N=C(NCc2ccccc2Cl)S/C1=C\c1ccc2ncccc2c1` [RO4506917-000], the potency estimated from few doses in [17] (CATDS: 0.16964202934765399) was 283 nM.

`CS(=O)(=O)CCNCc1ccc(-c2ccc3ncnc(Nc4ccc(OCc5cccc(F)c5)c(C(F)(F)F)c4)c3c2)o1` [GW576484X]: in experiment [11] (compound concentrations: 100 nM and 1000 nM (sheet 'Samples'), CATDS: 9.7740197678702595E-2), the potency estimated from few doses was 599 nM. Consider `Cc1cccc(Nc2nc(NCCN)ncc2C(N)=O)c1` [GSK1292139B], for which, in [1] (CATDS: 7.7542557386304695E-2), the potency estimated from few doses is 1140 nM. For the molecule `Cc1cccc(-c2cc(-c3c[nH]nc3-c3ccccn3)ccn2)c1` [GW679395X], the potency estimated from few doses in experiment [18] was 1610 nM; in experiment [11] (setting [21]), 501 nM; in experiment [10] (setting [21]), 1320 nM. For `COc1cccc(-n2ncc3c(N/N=C/c4ccc(C(=O)NCCN(C)C)cc4)ncnc32)c1.Cl` [GW784307A], the potency estimated from few doses is 900 nM in [19] and 1410 nM in [6] (CATDS: 2.7757665118228601E-2). In the case of `O=C1N=C(NCCc2ccccc2F)S/C1=C\c1ccc2ncccc2c1` [RO4498483-000], the potency estimated from few doses in experiment [17] (CATDS: 0.16167463298299301) is 268 nM. On to `CN1C(=O)c2ccccc2N(C)c2nc(Nc3cnn(C4CCNCC4)c3)ncc21` [XMD-17-51], for which the potency estimated from few doses in [16] (CATDS: 5.0205811396743898E-2) is 50.7 nM; in experiment [12] (compound concentrations: 100 nM and 1000 nM (sheet 'Samples'), CATDS: 1.89897373320012E-2) it was 530 nM; in [15] (CATDS: 1.46632885257346E-2), 1360 nM. With `CNC1=NC(=O)/C(=C/c2ccc3ncccc3c2)S1` [RO4595949-000], the potency estimated from few doses in experiment [16] (CATDS: 8.0370856047911096E-2) is 401 nM. Take `COc1cc2ncn(-c3cc(OCCCc4ccccc4)c(C(N)=O)s3)c2cc1OC` [GSK205189A]: the potency estimated from few doses is 1310 nM in [12] (setting [21]), 642 nM in experiment [13] (setting [21]) and 678 nM in experiment [14] (setting [21]). As for `CN(C)Cc1ccc(-c2ccc3c(Nc4ccc(Oc5ccccn5)cc4)ccnc3c2)o1` [GW567148X], the potency estimated from few doses is 830 nM in [13] (compound concentrations: 100 nM and 1000 nM (sheet 'Samples'), CATDS: 2.12691468378991E-2); 850 nM in [14] (compound concentrations: 100 nM and 1000 nM (sheet 'Samples'), CATDS: 2.1089063317390098E-2).

Regarding `Fc1cc(Cl)ccc1Nc1ccnc2cc(-c3ccc(CN4CCOCC4)o3)ccc12` [GW560109X], the potency estimated from few doses in experiment [1] (CATDS: 4.94410528213204E-2) is 2050 nM. Take `CC(=O)N1CCN(c2ccc(Nc3nccc(-c4sc(C(C)C)nc4-c4cccc(NS(=O)(=O)c5ccccc5)c4)n3)cn2)CC1` [GSK1645872A]: the potency estimated from few doses was 943 nM in experiment [2] (compound concentrations: 100 nM and 1000 nM (sheet 'Samples'), CATDS: 2.7359704437324502E-2); 919 nM in experiment [7] (CATDS: 2.76064563935246E-2); 420 nM in experiment [8] (CATDS: 3.88696390995786E-2); 319 nM in [9] (CATDS: 4.5143474402307197E-2). Consider `CC(=O)N1CCN(c2ccc(Nc3nccc(-c4sc(C(C)C)nc4-c4cccc(NS(=O)(=O)c5cccc(Cl)c5)c4)n3)cn2)CC1` [GSK1660437A], for which, in experiment [9] (CATDS: 4.7315516345464E-2), the potency estimated from few doses was 946 nM. In the case of `Cn1cc(-c2cnc(N)c3c(-c4ccc5c(c4)CCN5C(=O)Cc4ccccc4)csc23)cn1` [GSK2593074A], the potency estimated from few doses in experiment [3] was 1890 nM.

Regarding `CC(C)c1nc(-c2cccc(NS(=O)(=O)c3c(F)cccc3F)c2F)c(-c2ccnc(Nc3ccc(N4CCOCC4)nc3)n2)s1` [GSK2008607A], the potency estimated from few doses in [20] was 2410 nM; in [7] (CATDS: 2.0277618916634502E-2), 1320 nM; in experiment [8] (CATDS: 2.5832908266049601E-2), 668 nM; in experiment [9] (CATDS: 2.06856155254838E-2) it was 1240 nM; in [5] (CATDS: 2.61955130991521E-2) it was 646 nM. `Cl.Cn1c(=O)c(Cc2ccc(F)cc2F)cc2cnc(NC3CCOCC3)nc21` [RO3308757-001]: the results for the potency estimated from few doses in experiment [13] (setting [21]) and in [14] (setting [21]) were 456 nM and 474 nM, respectively. As for `CNc1nccc(-c2c(-c3ccc(F)cc3)ncn2C2CCN(C)CC2)n1` [SB-222903], the potency estimated from few doses in experiment [11] (setting [21]) was 295 nM.

The record behind these values is PMC11062922 (Nature Chemical Biology, 2023).
